SMILES strings stand for the structures. This is part of a sample that, as a whole, favours compounds with a hit. Of some 83,000 tested, about 20% had one in any assay.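 How to read the values: 0–100, growth inhibition (40 = 60% inhibited); 0, no net growth; -100 to 0, cell death (-40 = 40% of starting cells died; -100 = all dead).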 Unmarked numbers belong to inactive results. Active and inactive are the calls of the source. The calls were made as follows: active = growth percent below 10; inactive = the rest.

In the assay the test system is U251 CNS. The experiment in a line: NCI-60 one-dose screen, 48 h (100 = growth as untreated, 0 = no growth, -100 = all killed). The following applies: 10 µM unless noted.
As to `COc1cc(C2CC(=O)Nc3c2cnn3C)cc(OC)c1OC` (stereo not drawn), the growth was 100%. Take `C=C(c1ccc(C(=O)NCCCn2ccnc2)cc1)c1cc2c(cc1C)C(C)(C)CCC2(C)C`: the growth is 12.1%. For `Nc1c(Br)cc2c(c1Br)Cc1cc(Cl)ccc1-2`, the growth was 101%.

For the compound `CCCCCCCCCCCCNC(=O)N[C@H](C(=O)N[C@H]1/C=C/CCNC(=O)/C=C/[C@H](C)NC1=O)C(C)C`, the growth was -95.3% (active). Turning to `C=C(C)[C@@H]1CC[C@]2(C(=O)NS(=O)(=O)c3ccccc3)CC[C@]3(C)[C@H](CC[C@@H]4[C@@]5(C)CC[C@H](OC(=O)NS(=O)(=O)c6ccccc6)C(C)(C)[C@@H]5CC[C@]43C)[C@@H]12`, the growth is 13%. For `Cc1cc(-c2ccccc2)on1`, the growth is 108%.

With `CNC(=O)c1c(NC(=O)c2cccc(C(F)(F)F)c2)sc2c1CCC(=O)C2`, the growth was 2.7% (active). With `COc1ccccc1/C=C/C(=O)CCC(=O)O`, the growth was 107%.

`CCc1c(C)c2ccc(O)c(-c3cc(-c4ccccc4)c(C#N)c(=O)[nH]3)c2oc1=O`: the growth was 100%.

Take `O=C1OCC2=C1C(c1ccccc1)c1cc3c(cc1N2CCO)OCO3` (stereo not drawn): the growth was 20.3%.

With `CCCCCCCCCCCCNC(=O)N[C@H](C(=O)N[C@H]1/C=C/OCCNC(=O)/C=C/[C@H](C(C)C)NC1=O)C(C)C`, the growth is 43.2%.

For `COc1ccc2c(c1)OC1=C(C(=O)OC1)C2c1cc(OC)c2c(c1)OCCO2` (stereo not drawn), the growth is 20.5%. To `O=S1(=O)NCCN1CCNc1nccc(-c2c(-c3cccc(O)c3)nc3sccn23)n1` belongs 120%.

(Values after PubChem BioAssay (NCI).)
